# Results published in the supplement of paper PMC4022240.
# ± gives the standard deviation.
# T1: HaloTag-ATRX ADD domain (163-292)
# T1 chain: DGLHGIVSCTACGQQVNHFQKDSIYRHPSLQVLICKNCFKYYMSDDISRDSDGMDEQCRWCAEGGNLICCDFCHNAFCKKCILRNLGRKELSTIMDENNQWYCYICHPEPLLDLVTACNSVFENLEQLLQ
# Target: T1, HaloTag-ATRX ADD domain (163-292)
# Assay: peptide microarray binding signal (635 nm), min-max normalized on array (fraction of array maximum); higher = stronger binding
# Details: peptide region: Unmod H1 variant; binder concentration: 50 nM
# How it was run: (§1)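 Two probe formats were used for 1 h at 4°C: biotin-labelled HaloTag reader fusions (10 nM to 1 μM) with streptavidin-Alexa Fluor 647, and rabbit histone antibodies (1:10,000 to 1:2,000) with anti-rabbit Alexa 647. Both were applied to nitrocellulose arrays of histone 13-mer peptide–cellulose conjugates printed in triplicate with a Cy3 tracer and blocked overnight at 4°C. Signal was read at 635 nm and misprints at 532 nm on an Axon GenePix 4000B. Binding signal is expressed as the triplicate-spot mean intensity, min-max scaled for each library.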
row,Binder,peptide microarray binding signal
1,DSQIKLSIKRLVT [Unmod H1 variant D S Q I K L S I K R L V T],0.0155 ± 0.00047
2,TPKKASKPKKAAS [Unmod H1 variant T P K K A S K P K K A A S],0.0118 ± 0.00065
3,TKKEIKKVATPKK [Unmod H1 variant T K K E I K K V A T P K K],0.0108 ± 0.00026
4,KAKPVKASKPKKA [Unmod H1 variant K A K P V K A S K P K K A],0.01229 ± 0.00011
5,PKKSVAFKKTKKE [Unmod H1 variant P K K S V A F K K T K K E],0.0103 ± 0.00015
6,KAASKAPTKKPKA [Unmod H1 variant K A A S K A P T K K P K A],0.0142 ± 0.00045
7,SFRLAKSDEPKKS [Unmod H1 variant S F R L A K S D E P K K S],0.0196 ± 0.0052
8,AKKKLAATPKKAK [Unmod H1 variant A K K K L A A T P K K A K],0.01188 ± 3e-05
9,TENSTSAPAAKPK [Unmod H1 variant T E N S T S A P A A K P K],0.0132 ± 0.00019
10,SHYKVGENADSQI [Unmod H1 variant S H Y K V G E N A D S Q I],0.00937 ± 0.00014

# Same assay, conditions: peptide region: Unmod H1 variant; binder concentration: 500 nM
row,Binder,peptide microarray binding signal
1,DSQIKLSIKRLVT [Unmod H1 variant D S Q I K L S I K R L V T],0.0281 ± 0.00085
2,TPKKASKPKKAAS [Unmod H1 variant T P K K A S K P K K A A S],0.00967 ± 0.00036
3,TKKEIKKVATPKK [Unmod H1 variant T K K E I K K V A T P K K],0.00952 ± 0.00026
4,KAKPVKASKPKKA [Unmod H1 variant K A K P V K A S K P K K A],0.00971 ± 0.00061
5,PKKSVAFKKTKKE [Unmod H1 variant P K K S V A F K K T K K E],0.00867 ± 0.00023
6,KAASKAPTKKPKA [Unmod H1 variant K A A S K A P T K K P K A],0.0141 ± 0.00028
7,SFRLAKSDEPKKS [Unmod H1 variant S F R L A K S D E P K K S],0.0223 ± 0.001
8,AKKKLAATPKKAK [Unmod H1 variant A K K K L A A T P K K A K],0.0112 ± 0.00064
9,TENSTSAPAAKPK [Unmod H1 variant T E N S T S A P A A K P K],0.0173 ± 0.002
10,SHYKVGENADSQI [Unmod H1 variant S H Y K V G E N A D S Q I],0.00671 ± 0.00048

# Target: HaloTag-ING2 PHD (mouse Ing2 200-280)
# Assay: as above
# Details: peptide region: Unmod H1 variant; binder concentration: 10 nM
# How it was run: as §1
row,Binder,peptide microarray binding signal
1,DSQIKLSIKRLVT [Unmod H1 variant D S Q I K L S I K R L V T],0.003819 ± 3.5e-05
2,TPKKASKPKKAAS [Unmod H1 variant T P K K A S K P K K A A S],0.00167 ± 1.7e-05
3,TKKEIKKVATPKK [Unmod H1 variant T K K E I K K V A T P K K],0.00185 ± 3.8e-05
4,KAKPVKASKPKKA [Unmod H1 variant K A K P V K A S K P K K A],0.00292 ± 7.4e-05
5,PKKSVAFKKTKKE [Unmod H1 variant P K K S V A F K K T K K E],0.00203 ± 5.4e-05
6,KAASKAPTKKPKA [Unmod H1 variant K A A S K A P T K K P K A],0.00257 ± 0.00013
7,SFRLAKSDEPKKS [Unmod H1 variant S F R L A K S D E P K K S],0.00448 ± 0.00019
8,AKKKLAATPKKAK [Unmod H1 variant A K K K L A A T P K K A K],0.00203 ± 2.1e-05
9,TENSTSAPAAKPK [Unmod H1 variant T E N S T S A P A A K P K],0.005132 ± 2.5e-05
10,SHYKVGENADSQI [Unmod H1 variant S H Y K V G E N A D S Q I],0.00197 ± 2.3e-05

# Same assay, conditions: peptide region: Unmod H1 variant; binder concentration: 100 nM
row,Binder,peptide microarray binding signal
1,DSQIKLSIKRLVT [Unmod H1 variant D S Q I K L S I K R L V T],0.00801 ± 0.00074
2,TPKKASKPKKAAS [Unmod H1 variant T P K K A S K P K K A A S],0.00489 ± 0.00044
3,TKKEIKKVATPKK [Unmod H1 variant T K K E I K K V A T P K K],0.00482 ± 0.0004
4,KAKPVKASKPKKA [Unmod H1 variant K A K P V K A S K P K K A],0.00574 ± 0.00036
5,PKKSVAFKKTKKE [Unmod H1 variant P K K S V A F K K T K K E],0.00298 ± 7.3e-05
6,KAASKAPTKKPKA [Unmod H1 variant K A A S K A P T K K P K A],0.019 ± 0.0066
7,SFRLAKSDEPKKS [Unmod H1 variant S F R L A K S D E P K K S],0.0192 ± 0.0084
8,AKKKLAATPKKAK [Unmod H1 variant A K K K L A A T P K K A K],0.00397 ± 0.00028
9,TENSTSAPAAKPK [Unmod H1 variant T E N S T S A P A A K P K],0.00694 ± 0.00038
10,SHYKVGENADSQI [Unmod H1 variant S H Y K V G E N A D S Q I],0.00298 ± 0.00012

# Target: anti-H3K4me3 antibody ab8580
# Assay: as above
# Details: peptide region: Unmod H1 variant; binder concentration: 1:2,000 dilution
# How it was run: as §1
row,Binder,peptide microarray binding signal
1,DSQIKLSIKRLVT [Unmod H1 variant D S Q I K L S I K R L V T],0.000623 ± 3.1e-05
2,TPKKASKPKKAAS [Unmod H1 variant T P K K A S K P K K A A S],0.000698 ± 3.6e-05
3,TKKEIKKVATPKK [Unmod H1 variant T K K E I K K V A T P K K],0.000604 ± 3e-05
4,KAKPVKASKPKKA [Unmod H1 variant K A K P V K A S K P K K A],0.00051 ± 8.6e-06
5,PKKSVAFKKTKKE [Unmod H1 variant P K K S V A F K K T K K E],0.000321 ± 6.7e-06
6,KAASKAPTKKPKA [Unmod H1 variant K A A S K A P T K K P K A],0.000963 ± 1.4e-05
7,SFRLAKSDEPKKS [Unmod H1 variant S F R L A K S D E P K K S],0.001 ± 0.00013
8,AKKKLAATPKKAK [Unmod H1 variant A K K K L A A T P K K A K],0.000415 ± 8.4e-06
9,TENSTSAPAAKPK [Unmod H1 variant T E N S T S A P A A K P K],0.000906 ± 4.9e-05
10,SHYKVGENADSQI [Unmod H1 variant S H Y K V G E N A D S Q I],0.000227 ± 4.2e-06

# Same assay, conditions: peptide region: Unmod H1 variant; binder concentration: 1:10,000 dilution
row,Binder,peptide microarray binding signal
1,DSQIKLSIKRLVT [Unmod H1 variant D S Q I K L S I K R L V T],0.00137 ± 1.3e-05
2,TPKKASKPKKAAS [Unmod H1 variant T P K K A S K P K K A A S],0.000571
3,TKKEIKKVATPKK [Unmod H1 variant T K K E I K K V A T P K K],0.000628 ± 6.7e-06
4,KAKPVKASKPKKA [Unmod H1 variant K A K P V K A S K P K K A],0.000685 ± 7.2e-06
5,PKKSVAFKKTKKE [Unmod H1 variant P K K S V A F K K T K K E],0.000628 ± 6.7e-06
6,KAASKAPTKKPKA [Unmod H1 variant K A A S K A P T K K P K A],0.001027 ± 1e-05
7,SFRLAKSDEPKKS [Unmod H1 variant S F R L A K S D E P K K S],0.00154 ± 9.8e-05
8,AKKKLAATPKKAK [Unmod H1 variant A K K K L A A T P K K A K],0.000799 ± 2.2e-05
9,TENSTSAPAAKPK [Unmod H1 variant T E N S T S A P A A K P K],0.00188 ± 3.5e-05
10,SHYKVGENADSQI [Unmod H1 variant S H Y K V G E N A D S Q I],0.000571

# Target: anti-H3K9me3 antibody ab8898
# Assay: as above
# Details: peptide region: Unmod H1 variant; binder concentration: 1:2,000 dilution
# How it was run: as §1
row,Binder,peptide microarray binding signal
1,DSQIKLSIKRLVT [Unmod H1 variant D S Q I K L S I K R L V T],0.000513 ± 9.7e-06
2,TPKKASKPKKAAS [Unmod H1 variant T P K K A S K P K K A A S],0.000181
3,TKKEIKKVATPKK [Unmod H1 variant T K K E I K K V A T P K K],0.000121 ± 1.3e-06
4,KAKPVKASKPKKA [Unmod H1 variant K A K P V K A S K P K K A],0.000196 ± 2.1e-06
5,PKKSVAFKKTKKE [Unmod H1 variant P K K S V A F K K T K K E],0.000423 ± 4.2e-05
6,KAASKAPTKKPKA [Unmod H1 variant K A A S K A P T K K P K A],0.000257 ± 5.3e-06
7,SFRLAKSDEPKKS [Unmod H1 variant S F R L A K S D E P K K S],0.000785 ± 0.00015
8,AKKKLAATPKKAK [Unmod H1 variant A K K K L A A T P K K A K],0.000272
9,TENSTSAPAAKPK [Unmod H1 variant T E N S T S A P A A K P K],0.00136 ± 1.7e-05
10,SHYKVGENADSQI [Unmod H1 variant S H Y K V G E N A D S Q I],0.000181

# Same assay, conditions: peptide region: Unmod H1 variant; binder concentration: 1:10,000 dilution
row,Binder,peptide microarray binding signal
1,DSQIKLSIKRLVT [Unmod H1 variant D S Q I K L S I K R L V T],0.00127 ± 2.5e-05
2,TPKKASKPKKAAS [Unmod H1 variant T P K K A S K P K K A A S],0.000519 ± 5.6e-06
3,TKKEIKKVATPKK [Unmod H1 variant T K K E I K K V A T P K K],0.000519 ± 5.6e-06
4,KAKPVKASKPKKA [Unmod H1 variant K A K P V K A S K P K K A],0.000692 ± 7.3e-06
5,PKKSVAFKKTKKE [Unmod H1 variant P K K S V A F K K T K K E],0.000519 ± 5.6e-06
6,KAASKAPTKKPKA [Unmod H1 variant K A A S K A P T K K P K A],0.000807 ± 1.5e-05
7,SFRLAKSDEPKKS [Unmod H1 variant S F R L A K S D E P K K S],0.000923 ± 9.6e-06
8,AKKKLAATPKKAK [Unmod H1 variant A K K K L A A T P K K A K],0.00098 ± 4.6e-05
9,TENSTSAPAAKPK [Unmod H1 variant T E N S T S A P A A K P K],0.0015 ± 2.5e-05
10,SHYKVGENADSQI [Unmod H1 variant S H Y K V G E N A D S Q I],0.000404 ± 4.4e-06
